High-throughput results deposited in PubChem BioAssay by National Center for Advancing Translational Sciences (NCATS).
HPGD inh = HPGD (human) dehydrogenase inhibition. purified HPGD, NADH fluorescence kinetic, PGE2 substrate. Potency, µM, without a hit: top-dose activity change, negative = inhibition, most hits filed as inhibitors. 150,000 tested, 4.3% active; also: potency is read from the fitted curve at half-maximal effect; % is scaled to controls: 0 for no effect and ±100 for the full control effect
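20 nM HPGD preincubated 15 min at room temperature with compound in 50 mM Tris-HCl pH 8, 0.01% Tween 20. Started with 1 mM NAD+ and 30 uM prostaglandin E2; NADH fluorescence (360/450 nm) read 5 times over 30-s intervals, last minus first.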
KDM4E inh = JMJD2E (human) inhibition. B2RXH2. JMJD2E catalytic domain, FDH-coupled NADH fluorescence (FDH is formaldehyde dehydrogenase). Potency, µM (series often up to 57.1 µM), for the others: at the highest dose activity change, negative = inhibition, usual class: inhibitors. 230,000 tested, 1.6% active. AID 2147;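 also: potency is read from the fitted curve at half-maximal effect; 0% = wells with enzyme and -100% = buffer wells without enzyme; nearly all actives have a fitted effect of over 50% in size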
ALDH1A1 block = ALDH1A1 (human) enzyme inhibition | P00352 | Purified ALDH1A1, NADH fluorescence, propionaldehyde substrate | Potency, µM (titrated, usually from 75.3 µM), inactives show top-dose activity, negative = inhibition, most hits filed as inhibitors | 220,000 tested, 7.3% active | AID 1030;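 also: potency is read from the fitted curve at half-maximal effect; plate controls were no enzyme wells and a reference inhibitor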
CBFb RUNX1 block = inhibitors of human CBF-beta and RUNX1 interaction | Q01196+Q13951 | AlphaScreen CBFb-His/RUNX1-biotin binding, biochemical | Potency, µM (top dose mostly 59.8 µM), inactives show top-dose activity, negative = inhibition, most hits filed as inhibitors | 230,000 tested, under 10 active | AID 1477; active = well fitted curve in the direction sought with a large enough effect; inconclusive = small, poorly fitted or top-dose-only effect, or another doubt; inactive = no such curve, though single readings can be large; an effect the other way counts as inactive or inconclusive; also: % of control where 0% means no effect
Target sequence (Q01196 whole entry, looked up): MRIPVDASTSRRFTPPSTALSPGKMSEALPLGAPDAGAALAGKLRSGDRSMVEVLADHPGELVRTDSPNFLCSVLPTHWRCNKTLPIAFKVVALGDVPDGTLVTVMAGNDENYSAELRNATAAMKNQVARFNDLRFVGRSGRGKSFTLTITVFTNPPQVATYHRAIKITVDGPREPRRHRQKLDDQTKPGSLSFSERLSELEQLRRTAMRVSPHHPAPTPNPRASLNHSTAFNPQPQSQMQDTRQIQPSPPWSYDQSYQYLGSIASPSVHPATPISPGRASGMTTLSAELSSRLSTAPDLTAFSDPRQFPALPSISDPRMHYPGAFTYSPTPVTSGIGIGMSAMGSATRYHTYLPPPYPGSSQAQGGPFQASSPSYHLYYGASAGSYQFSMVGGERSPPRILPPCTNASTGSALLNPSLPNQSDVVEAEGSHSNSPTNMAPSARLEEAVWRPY
Target sequence (Q13951 whole entry, looked up): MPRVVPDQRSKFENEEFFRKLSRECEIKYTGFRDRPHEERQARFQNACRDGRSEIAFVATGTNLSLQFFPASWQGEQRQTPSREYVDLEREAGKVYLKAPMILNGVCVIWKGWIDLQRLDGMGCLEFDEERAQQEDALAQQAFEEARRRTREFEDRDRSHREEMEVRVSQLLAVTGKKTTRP
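Compounds were screened at multiple concentrations against a preformed CBF-beta(His)/RUNX1(biotin) complex (30 nM of each) for 15 min at room temperature, followed by 90 min with nickel and streptavidin beads and AlphaScreen reading.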
HTT ATP protect = cytoprotection in Huntington HTT-Q103 PC12 cell model; PC12 HTT-Q103 induced, cytoprotection, ATP luminescence, 40 h; Potency, µM (highest dose often 56.4 µM), for inactives: cytoprotection (ATP increase), most hits filed as activators; 230,000 tested, 0.14% active; AID 1471; active = well fitted curve in the direction sought with a large enough effect; inconclusive = small, poorly fitted or top-dose-only effect, or another doubt; inactive = no such curve, though single readings can be large; an effect the other way counts as inactive or inconclusive; also: potency is read from the fitted curve at half-maximal effect; % of control where 0% means no effect; nearly all actives have a fitted effect of over 45% in size
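Readout: ATPlite luminescence (ATP level). Model: stable PC12, inducible Htt exon1 Q103-GFP. Inducer: tebufenozide, 100 nM final. Compounds: dose series. No G418 in medium.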
HttQ103 aggreg = reduces HttQ103-GFP aggregates in PC12 cells; 220,000 tested, 1.1% active; PC12 HttQ103-GFP aggregates, Acumen cytometry, 40 h; AID 1688; Potency, µM (top dose mostly 46.1 µM), without a hit: at the highest dose activity change, negative = inhibition, most hits filed as inhibitors; active = well fitted curve in the direction sought with a large enough effect; inconclusive = small, poorly fitted or top-dose-only effect, or another doubt; inactive = no such curve, though single readings can be large; an effect the other way counts as inactive or inconclusive; also: potency is read from the fitted curve at half-maximal effect; % is scaled to controls: 0 for no effect and ±100 for the full control effect; nearly all actives have a fitted effect of over 60% in size
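Aggregate formation scored by laser-scanning cytometer (488 excitation, 500–530 emission) in lysed PC12 cells expressing Q103-GFP after 100 nM tebufenozide induction; library tested in dose series, with ATPLite reagent added in the multiplex.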
* hit, by the source's call; ! = not active in a repeat; [ ] = another dose, or the depositor's remark. An excerpt weighted towards active compounds, which were near 9.8% of everything screened. Unless noted, calls follow the shape of the dose curve; as a rule, active = well fitted inhibition curve with a large enough effect (not every such curve was filed as active); inconclusive = small, poorly fitted or top-dose-only effect, or another doubt; inactive = no such curve, though single readings can be large or run the other way.

`COc1ccc(CCNC(=O)Cn2cnc3scc(-c4ccccc4)c3c2=O)cc1OC` gave KDM4E inh 4.4%, ALDH1A1 block 8.0%, CBFb RUNX1 block -1.5%, HTT ATP protect 7.4%[10 µM] and HttQ103 aggreg -2.7%.
`O=C(O)C1=C[C@H](c2cccs2)C[C@H](OCc2ccc(CO)cc2)O1` gave KDM4E inh inconclusive, CBFb RUNX1 block 11.8%, HTT ATP protect -3.8%[10 µM] and HttQ103 aggreg 1.2%[9.22 µM].
Screening NS(=O)(=O)c1ccc(CCNC(=O)/C=C/c2cccc([N+](=O)[O-])c2)cc1 returned KDM4E inh 7.2%, ALDH1A1 block -3.1%, CBFb RUNX1 block 3.1%, HTT ATP protect 18.8%[10 µM] and HttQ103 aggreg 7.4%[9.22 µM].
For Cc1cc(SCC(=O)N/N=C/c2ccc(O)c(O)c2O)c(C)cc1Br the results were HPGD inh 10µM*, KDM4E inh 10µM*, ALDH1A1 block 4.47µM*, CBFb RUNX1 block -18.7%, HTT ATP protect 4.1% and HttQ103 aggreg inconclusive.
COc1cccc(/C=N/NC(=O)c2ccc(-c3ccccc3)cc2)c1O was read as HPGD inh -13.4%, KDM4E inh inconclusive, ALDH1A1 block 2.7%, CBFb RUNX1 block -2.9%, HTT ATP protect -84.6% and HttQ103 aggreg inconclusive.
`Cc1ccc(Cl)cc1Nc1nc(-c2sc(NC(=O)c3cccc(Cl)c3)nc2C)cs1` gave HPGD inh -19.0%, KDM4E inh inconclusive, ALDH1A1 block inconclusive, CBFb RUNX1 block -3.8%, HTT ATP protect -37.0% and HttQ103 aggreg -21.1%.
CC(C)c1ccc2c(c1)CC[C@@H]1[C@@](C)(CN)CCC[C@@]21C was read as HTT ATP protect -80.6%.
`Cc1ccccc1/C(N)=N/OC(=O)N1c2ccccc2Sc2ccccc21` gave HPGD inh 17.8µM*, KDM4E inh -3.1%, ALDH1A1 block -0.1%, CBFb RUNX1 block -15.5%, HTT ATP protect 11.9% and HttQ103 aggreg -2.4%.
Screening O=c1c2ccccc2nnn1CSc1nnnn1-c1ccc(O)cc1 returned KDM4E inh 4.6%, ALDH1A1 block inconclusive, CBFb RUNX1 block 6.7%, HTT ATP protect -19.9% and HttQ103 aggreg inconclusive.
`O=C(c1cc(C(F)(F)F)cc(C(F)(F)F)c1)N1CCC[C@@]2(CCN(Cc3nccs3)C2)C1` gave HPGD inh 0.7%, ALDH1A1 block 1.5% and HTT ATP protect inconclusive.
CCc1c(C)nc(SCC(=O)Nc2cccc(Br)c2)[nH]c1=O was read as HPGD inh 3.55µM*, KDM4E inh 1.8%, ALDH1A1 block -3.6%, CBFb RUNX1 block 5.5%, HTT ATP protect -0.2% and HttQ103 aggreg -1.6%.
For CN(C)c1ccc(/C=N/NC(=O)c2sccc2-n2cccc2)cc1 the results were KDM4E inh -1.2%, ALDH1A1 block 20µM*, CBFb RUNX1 block -1.5%, HTT ATP protect -33.4% and HttQ103 aggreg 30.9%.
OCC1CCCN(Cc2cn(Cc3ccccc3)nc2-c2cc3ccccc3o2)C1 (centres undefined) was read as KDM4E inh -10.8%, ALDH1A1 block inconclusive, CBFb RUNX1 block -0.3%, HTT ATP protect 0.9%[10 µM] and HttQ103 aggreg -10.9%[9.22 µM].
`CC1(C)CC(=O)C(C(c2ccco2)C2C(=O)CC(C)(C)CC2=O)C(=O)C1` gave HPGD inh 7.94µM*, KDM4E inh -20.5%, ALDH1A1 block inconclusive, CBFb RUNX1 block 9.5%, HTT ATP protect 8.1%[10 µM] and HttQ103 aggreg 19.2%.
For CNc1nc(-c2ccc3c(c2)CCN3C(=O)c2ccc(F)cc2)cs1 the results were KDM4E inh -8.1%, ALDH1A1 block inconclusive, CBFb RUNX1 block -14.4%, HTT ATP protect -65.4% and HttQ103 aggreg -6.5%.
Screening O=c1[nH]cnc2c1ncn2C1OC(CO)C(O)C1O (centres undefined) returned HPGD inh -15.6%, KDM4E inh 0.5%, ALDH1A1 block 26.8%, CBFb RUNX1 block 1.1%[21.7 µM], HTT ATP protect 8.91µM*! and HttQ103 aggreg -5.9%.
For Cn1nc(/C=C/c2ccccc2)ccc1=O the results were KDM4E inh inconclusive, ALDH1A1 block inconclusive, CBFb RUNX1 block 29.3%, HTT ATP protect -51.8% and HttQ103 aggreg 17.2%.
`O=C(Nc1nc2c(F)cc(F)cc2s1)C1CC(=O)N(Cc2ccco2)C1` (centres undefined) gave KDM4E inh -29.5%, ALDH1A1 block 14.1µM*, CBFb RUNX1 block -19.0%, HTT ATP protect -10.3%[10 µM] and HttQ103 aggreg -6.3%[9.22 µM].
Screening O=C(O)[C@H]1CCCC[C@@H]1c1c2ccc(=O)c(O)c-2oc2c(O)c(O)ccc12 returned HPGD inh 4.47µM*, ALDH1A1 block -9.0%[13.5 µM] and HTT ATP protect -12.4%[10 µM].
`O=[N+]([O-])c1ccc(N/N=C\c2cccnc2)nc1` gave KDM4E inh -0.9%, ALDH1A1 block -9.3%, CBFb RUNX1 block -7.1%, HTT ATP protect 19.0%[10 µM] and HttQ103 aggreg -2.8%[9.22 µM].
CC(=O)c1ccc(NC(=S)Nc2cccc(Cl)c2C)cc1 was read as KDM4E inh -5.5%, ALDH1A1 block inconclusive, CBFb RUNX1 block 8.9% and HttQ103 aggreg 5.0%.
For COC(=O)c1ccc(-n2nnnc2SCC(=O)Nc2ccccc2C(=O)OC)cc1 the results were HPGD inh -21.5%, KDM4E inh inconclusive, ALDH1A1 block -1.3%, CBFb RUNX1 block 9.2%, HTT ATP protect 5.2%[10 µM] and HttQ103 aggreg -6.3%.
Screening CCCn1c(NC(=O)c2cccc(S(=O)(=O)N3CCCC3)c2)nc2ccccc21 returned HPGD inh -14.7%, KDM4E inh inconclusive, ALDH1A1 block inconclusive, CBFb RUNX1 block -9.2%, HTT ATP protect -1.3%[0.074 µM] and HttQ103 aggreg 11.2µM*.
Screening CCCn1nnc(NC(=O)c2cc(Br)cc(Br)c2OC)n1 returned KDM4E inh 1.4%, ALDH1A1 block 11.2µM*, CBFb RUNX1 block 6.1%, HTT ATP protect 9.7% and HttQ103 aggreg 30.9%.
Screening COCCN1C(=O)/C(=C/c2ccc(OCc3ccc(C(=O)O)cc3)c(OC)c2)SC1=Nc1ccccc1 returned HPGD inh -8.3%, KDM4E inh -4.0%, ALDH1A1 block 1.12µM*, CBFb RUNX1 block 4.3% and HttQ103 aggreg inconclusive.
Screening CCOc1ccc2nc(SC3CC(=O)N(c4ccc(OC)cc4)C3=O)sc2c1 (centres undefined) returned HPGD inh -27.3%, KDM4E inh 4.0%, ALDH1A1 block 15.8µM*, CBFb RUNX1 block -2.4%, HTT ATP protect -110.7% and HttQ103 aggreg inconclusive.
CCCn1nnc(NC(=O)/C=C/c2ccc(C(C)C)cc2)n1 was read as KDM4E inh 15.8%, ALDH1A1 block 14.1µM*, CBFb RUNX1 block 8.5%, HTT ATP protect -1.9%[10 µM] and HttQ103 aggreg 23.0%[9.22 µM].
Screening COc1ccccc1-n1c(SCC(=O)NC2CCCCC2)nc2c(c1=O)SCC2 returned HPGD inh -2.1%, KDM4E inh -1.1%, ALDH1A1 block -2.1%, CBFb RUNX1 block -0.4%, HTT ATP protect -1.2% and HttQ103 aggreg 0.8%.
